Test results taken from PubChem BioAssay (NCATS).
Records with an inconclusive call do not appear. A number with no mark means an inactive call. Active and inactive are the calls of the source. Calls follow the shape of the dose curve; as a rule, active = well fitted inhibition curve with a large enough effect; inconclusive = small, poorly fitted or top-dose-only effect; inactive = flat fitted curve, though single readings scatter.

Molecular target: Ubiquitin carboxyl-terminal hydrolase 1 (Homo sapiens) (UniProt O94782)
Sequence (O94782 whole entry, looked up): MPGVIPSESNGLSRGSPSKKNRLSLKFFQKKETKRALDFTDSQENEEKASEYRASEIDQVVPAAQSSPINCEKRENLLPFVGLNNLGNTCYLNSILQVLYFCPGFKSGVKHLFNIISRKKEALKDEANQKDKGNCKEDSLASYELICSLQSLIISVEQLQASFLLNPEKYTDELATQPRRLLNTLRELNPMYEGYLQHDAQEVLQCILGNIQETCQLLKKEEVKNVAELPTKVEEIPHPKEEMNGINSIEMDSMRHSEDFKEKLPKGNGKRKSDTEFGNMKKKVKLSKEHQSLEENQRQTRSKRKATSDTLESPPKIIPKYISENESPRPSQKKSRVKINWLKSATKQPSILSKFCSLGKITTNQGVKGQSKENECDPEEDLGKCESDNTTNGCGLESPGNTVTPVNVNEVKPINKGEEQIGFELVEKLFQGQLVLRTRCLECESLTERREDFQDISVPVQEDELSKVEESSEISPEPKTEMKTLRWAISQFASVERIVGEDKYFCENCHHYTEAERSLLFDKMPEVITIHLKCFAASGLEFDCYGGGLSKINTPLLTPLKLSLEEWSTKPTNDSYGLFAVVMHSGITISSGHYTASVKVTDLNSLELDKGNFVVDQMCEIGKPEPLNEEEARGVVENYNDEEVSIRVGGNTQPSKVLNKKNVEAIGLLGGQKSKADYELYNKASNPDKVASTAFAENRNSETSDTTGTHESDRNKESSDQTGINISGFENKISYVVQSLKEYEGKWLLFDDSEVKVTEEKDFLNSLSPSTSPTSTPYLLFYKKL
Assay: Inhibitors of USP1/UAF1: Pilot qHTS (AID 504865); also: nearly all actives have a fitted effect of over 35% in size;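 as to activity change, negative = inhibition: rhodamine fluorescence freed from ubiquitin-rhodamine substrate followed over time; top concentration of the series differs between compounds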
Conditions: purified USP1/UAF1, Ub-rhodamine cleavage fluorescence; series mostly up to 114 µM; activity change, negative = inhibition: at the top concentration
Summary of the method: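 USP1/UAF1 complex (1nM) preincubated with compound 15 min at room temperature, then Ub-Rho substrate (150nM final) added. Fluorescence read kinetically at 480/540 nm, 6 reads every 60 seconds. Buffer: 50mM HEPES pH 7.8, 0.5mM EDTA, 0.1 mg/ml BSA, 1mM TCEP, 0.01% Tween-20.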
% is scaled to controls: 0 for no effect and ±100 for the full control effect; potency is read from the fitted curve at half-maximal effect.

| SMILES | activity change, negative = inhibition | Potency |
| --- | --- | --- |
| CC(=O)Oc1ccc(C(=C2CCCCC2)c2ccc(OC(C)=O)cc2)cc1 | -10.2% |  |
| CN(C(=O)CN(CCO)CC(=O)N(C)C(C)(C)Cc1ccccc1)C(C)(C)Cc1ccccc1 | -11.6% [at 54.9 µM] |  |
| CN(C)CCOc1ccccc1Cc1ccccc1 | -10.9% |  |
| Nc1ccc(/C=C/c2ccc(N)cc2S(=O)(=O)O)c(S(=O)(=O)O)c1 | -3.84% |  |
| COC(=O)[C@@H]1CC2=CC(=O)CC[C@]2(C)[C@@]23O[C@@H]2C[C@@]2(C)[C@@H](CC[C@@]24CCC(=O)O4)[C@H]13 | 2.18% |  |
| Nc1nc2ncc(CNc3ccc(C(=O)N[C@@H](CCC(=O)O)C(=O)O)cc3)nc2c(=O)[nH]1 | -7.44% |  |
| CCCN1CCCC[C@H]1C(=O)Nc1c(C)cccc1C | -5.07% |  |
| CCCCC1=NC2(CCCC2)C(=O)N1Cc1ccc(-c2ccccc2-c2nn[nH]n2)cc1 | -7.04% |  |
| NCCc1ccn[nH]1 | -6.93% [at 54.9 µM] |  |
| CCCCCCCCCCOCC(O)CN (stereo not drawn) | -12.1% |  |
| Cc1c(F)c(N2CCNC(C)C2)cc2c1c(=O)c(C(=O)O)cn2C1CC1 (stereo not drawn) | -7.99% |  |
| Cc1c(C(C)C)c(=O)n(-c2ccccc2)n1C | -5.26% |  |
| CC(C)N=C(N)/N=C(\N)Nc1ccc(Cl)cc1 | 1.38% [at 54.9 µM] |  |
| CCN1CCN(c2cc3c(cc2F)c(=O)c(C(=O)O)cn3C2CC2)CC1 | -2.34% |  |
| C[C@H]1[C@H](NC(=O)/C(=N/OC(C)(C)C(=O)O)c2csc(N)n2)C(=O)N1S(=O)(=O)O (stereo in doubt) | -1.01% [at 54.9 µM] |  |
| CC(=O)N/N=C/c1ccc([N+](=O)[O-])o1 | -14.4% |  |
| CC(C)(C(=O)c1cccnc1)c1cccnc1 | -6.55% [at 54.9 µM] |  |

| SMILES | activity change, negative = inhibition | Potency |
| --- | --- | --- |
| CCCCCCCCCCCCCCCC[N+](C)(C)CCN(Cc1ccc(OC)cc1)c1ncccn1 |  | 31.6 µM (active) |
| N[C@H](Cc1c[nH]c2ccccc12)C(=O)O | 0.125% |  |
| COc1ccc(/C=C/C(=O)c2ccc(OC)cc2OC)cc1 | -7.95% |  |
| CO/N=C1\CN(c2nc3c(cc2F)c(=O)c(C(=O)O)cn3C2CC2)CC1CN (stereo not drawn) | -7.39% |  |
| CCCCN1CCCC1C(=O)Nc1c(C)cc(C)cc1C (stereo not drawn) | 1.06% |  |
| C[C@@H]1C[C@H]2[C@@H]3CCC4=CC(=O)C=C[C@]4(C)[C@@]3(F)[C@@H](O)C[C@]2(C)[C@H]1C(=O)CO | -4.16% |  |
| c1ccc(CNCCNCc2ccccc2)cc1 | 3.39% |  |
| Cc1cc(N)c2cc(NC(=O)Nc3ccc4nc(C)cc(N)c4c3)ccc2n1 |  | 10 µM (active) |
| CCN1CCCC1=O | -6.7% |  |
| OC(CCN1CCCCC1)(c1ccccc1)c1ccccc1 | -1.85% |  |
| CC(C)COC(=O)c1ccc(N)cc1 | -8.36% |  |
| CC(C)=CCC1C(=O)N(c2ccccc2)N(c2ccccc2)C1=O | -4.87% [at 54.9 µM] |  |
| O=C(CCN1CCC(c2ccccc2)C1)c1ccc2c(c1)OCCO2 (stereo not drawn) | -10.7% |  |
| CCCCCC=CCC=CCCCCCCCC(=O)OCC | -11% |  |
| CCC(=O)c1c(O)cc(O)cc1O | -10.8% |  |
| CCCCCCCCCCCCCCCCOP(=O)([O-])OCC[N+](C)(C)C | -8.52% |  |
